Tests used:
Assay in all cases: log2 ratio of Biotin-Ahx-Ub-VS probe labelling (fragment/DMSO); higher = less target engagement (more negative = stronger competition), active = hit call of the paper (q ≤ 0.05, log2 ratio ≤ -1)
Settings in all cases: compound concentration: 200 uM; treatment time: 3 h
[1] = target: USP34 (UniProt Q70CQ2)
How it was run: (§1)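 Each value is an average log2 ratio of fragment to vehicle, tested by unpaired t-test. The underlying Spectronaut label-free quantities were global-median-normalised, and only proteins with ≥2 unique peptides were included. Triplicate HEK293T lysate samples (495 µg) were exposed to fragment at 200 µM or vehicle for 3 h, then to Biotin-Ahx-Ub-VS at 0.5 µM final for 1 h, before NeutrAvidin enrichment of labelled DUBs, LysC and trypsin digestion, and diaPASEF LC-MS/MS.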

[2] = target: T1, USP36 (UniProt Q9P275)
T1 sequence (whole entry): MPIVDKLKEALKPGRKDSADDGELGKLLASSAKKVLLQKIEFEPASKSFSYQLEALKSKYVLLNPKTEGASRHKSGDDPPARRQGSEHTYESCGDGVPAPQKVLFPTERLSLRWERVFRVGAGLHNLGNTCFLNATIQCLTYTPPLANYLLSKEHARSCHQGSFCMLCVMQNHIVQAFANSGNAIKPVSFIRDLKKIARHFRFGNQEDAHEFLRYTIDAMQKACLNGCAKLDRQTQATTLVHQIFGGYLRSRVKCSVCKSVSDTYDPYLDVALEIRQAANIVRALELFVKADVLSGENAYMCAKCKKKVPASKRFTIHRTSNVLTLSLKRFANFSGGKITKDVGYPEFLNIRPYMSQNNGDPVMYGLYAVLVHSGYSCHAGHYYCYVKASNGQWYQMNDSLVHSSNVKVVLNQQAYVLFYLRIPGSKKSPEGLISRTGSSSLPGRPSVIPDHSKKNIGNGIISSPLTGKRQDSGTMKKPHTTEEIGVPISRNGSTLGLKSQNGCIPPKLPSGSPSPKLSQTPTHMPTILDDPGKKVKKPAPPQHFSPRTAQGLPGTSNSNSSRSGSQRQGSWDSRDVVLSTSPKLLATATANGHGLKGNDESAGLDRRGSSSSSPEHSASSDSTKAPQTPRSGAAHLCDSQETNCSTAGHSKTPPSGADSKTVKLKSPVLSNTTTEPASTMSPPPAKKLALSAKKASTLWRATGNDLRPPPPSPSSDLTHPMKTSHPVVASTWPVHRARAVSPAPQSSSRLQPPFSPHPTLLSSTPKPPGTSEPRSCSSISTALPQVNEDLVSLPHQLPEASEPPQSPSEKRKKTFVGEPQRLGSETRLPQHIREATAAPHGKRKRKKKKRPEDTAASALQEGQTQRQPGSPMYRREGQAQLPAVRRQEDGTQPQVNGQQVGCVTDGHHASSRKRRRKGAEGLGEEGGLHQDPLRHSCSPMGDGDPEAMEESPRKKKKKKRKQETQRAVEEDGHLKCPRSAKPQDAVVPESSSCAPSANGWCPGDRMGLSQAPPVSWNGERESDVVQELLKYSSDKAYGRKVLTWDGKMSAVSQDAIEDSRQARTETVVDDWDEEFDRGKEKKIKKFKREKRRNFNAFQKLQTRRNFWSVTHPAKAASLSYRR
How it was run: as §1

[3] = target: T2, USP38 (UniProt Q8NB14)
T2 sequence (whole entry): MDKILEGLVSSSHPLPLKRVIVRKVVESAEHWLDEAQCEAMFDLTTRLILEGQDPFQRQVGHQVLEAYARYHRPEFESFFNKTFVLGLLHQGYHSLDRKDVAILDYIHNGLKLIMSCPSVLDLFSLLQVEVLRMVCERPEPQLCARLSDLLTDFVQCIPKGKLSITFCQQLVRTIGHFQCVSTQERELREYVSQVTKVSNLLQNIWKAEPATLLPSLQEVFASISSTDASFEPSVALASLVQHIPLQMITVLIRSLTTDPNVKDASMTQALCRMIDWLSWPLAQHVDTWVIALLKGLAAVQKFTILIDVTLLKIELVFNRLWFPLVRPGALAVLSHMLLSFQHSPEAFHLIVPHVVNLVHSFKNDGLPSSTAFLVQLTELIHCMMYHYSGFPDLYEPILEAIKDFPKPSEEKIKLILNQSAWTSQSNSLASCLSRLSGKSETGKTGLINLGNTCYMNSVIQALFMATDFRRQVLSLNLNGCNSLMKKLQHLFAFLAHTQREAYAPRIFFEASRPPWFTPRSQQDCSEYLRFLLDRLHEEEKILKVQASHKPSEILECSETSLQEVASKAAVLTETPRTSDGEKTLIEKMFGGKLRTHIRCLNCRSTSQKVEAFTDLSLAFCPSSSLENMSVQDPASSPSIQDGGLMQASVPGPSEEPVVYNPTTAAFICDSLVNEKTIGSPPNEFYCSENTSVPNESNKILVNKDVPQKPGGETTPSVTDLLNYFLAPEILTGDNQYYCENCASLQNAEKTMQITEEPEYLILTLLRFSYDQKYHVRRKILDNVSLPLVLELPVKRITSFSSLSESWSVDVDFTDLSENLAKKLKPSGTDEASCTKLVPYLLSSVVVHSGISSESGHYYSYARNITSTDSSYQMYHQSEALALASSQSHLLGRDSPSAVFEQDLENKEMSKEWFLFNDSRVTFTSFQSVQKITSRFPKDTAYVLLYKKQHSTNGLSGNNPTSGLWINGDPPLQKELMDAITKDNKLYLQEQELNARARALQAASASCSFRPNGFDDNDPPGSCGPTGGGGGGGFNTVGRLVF
How it was run: as §1

[4] = target: T3, USP39 (UniProt Q53GS9)
T3 sequence (whole entry): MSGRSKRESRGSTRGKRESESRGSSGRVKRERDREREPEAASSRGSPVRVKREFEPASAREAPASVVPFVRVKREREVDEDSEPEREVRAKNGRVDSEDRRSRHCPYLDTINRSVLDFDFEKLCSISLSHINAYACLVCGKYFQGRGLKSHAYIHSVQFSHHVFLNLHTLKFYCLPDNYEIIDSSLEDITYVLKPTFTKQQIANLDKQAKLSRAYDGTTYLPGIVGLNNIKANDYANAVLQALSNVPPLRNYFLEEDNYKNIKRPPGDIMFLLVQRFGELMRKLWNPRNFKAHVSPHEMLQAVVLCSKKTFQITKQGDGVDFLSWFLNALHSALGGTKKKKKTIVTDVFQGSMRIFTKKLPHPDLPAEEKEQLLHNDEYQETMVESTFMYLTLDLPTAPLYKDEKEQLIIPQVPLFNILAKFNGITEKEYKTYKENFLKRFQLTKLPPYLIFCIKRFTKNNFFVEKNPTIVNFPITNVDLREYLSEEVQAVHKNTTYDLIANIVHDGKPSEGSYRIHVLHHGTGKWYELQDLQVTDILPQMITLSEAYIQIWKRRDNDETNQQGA
How it was run: as §1

[5] = target: T4, USP4 (UniProt Q13107)
T4 sequence (whole entry): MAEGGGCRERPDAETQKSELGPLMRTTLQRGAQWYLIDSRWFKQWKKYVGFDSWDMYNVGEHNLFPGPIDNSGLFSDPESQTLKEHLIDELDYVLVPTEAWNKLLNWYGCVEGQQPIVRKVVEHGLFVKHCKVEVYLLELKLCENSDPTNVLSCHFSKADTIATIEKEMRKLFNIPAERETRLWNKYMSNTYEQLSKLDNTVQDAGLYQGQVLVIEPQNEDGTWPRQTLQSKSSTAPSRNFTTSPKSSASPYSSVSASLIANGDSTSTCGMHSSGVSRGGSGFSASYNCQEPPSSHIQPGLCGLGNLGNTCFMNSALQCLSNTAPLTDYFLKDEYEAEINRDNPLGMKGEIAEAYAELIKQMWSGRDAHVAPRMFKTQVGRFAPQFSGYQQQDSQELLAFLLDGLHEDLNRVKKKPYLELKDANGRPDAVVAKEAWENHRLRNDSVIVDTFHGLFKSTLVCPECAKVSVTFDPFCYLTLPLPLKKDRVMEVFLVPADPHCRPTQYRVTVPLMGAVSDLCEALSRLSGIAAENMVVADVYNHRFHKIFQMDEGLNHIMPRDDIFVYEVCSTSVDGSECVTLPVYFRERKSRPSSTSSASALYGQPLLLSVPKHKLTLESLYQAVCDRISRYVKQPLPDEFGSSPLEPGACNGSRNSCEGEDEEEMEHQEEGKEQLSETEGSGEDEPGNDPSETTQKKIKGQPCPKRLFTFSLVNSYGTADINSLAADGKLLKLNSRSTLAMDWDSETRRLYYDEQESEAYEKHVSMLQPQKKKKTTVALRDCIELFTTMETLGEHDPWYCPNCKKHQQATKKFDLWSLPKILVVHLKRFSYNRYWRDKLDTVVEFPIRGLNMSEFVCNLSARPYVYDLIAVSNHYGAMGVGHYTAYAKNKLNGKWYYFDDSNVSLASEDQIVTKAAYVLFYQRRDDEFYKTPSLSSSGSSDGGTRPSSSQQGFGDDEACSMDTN
How it was run: as §1

Measured: log2 ratio of Biotin-Ahx-Ub-VS probe labelling

Chain of USP34 (Q70CQ2 whole entry, the tested form may be a part): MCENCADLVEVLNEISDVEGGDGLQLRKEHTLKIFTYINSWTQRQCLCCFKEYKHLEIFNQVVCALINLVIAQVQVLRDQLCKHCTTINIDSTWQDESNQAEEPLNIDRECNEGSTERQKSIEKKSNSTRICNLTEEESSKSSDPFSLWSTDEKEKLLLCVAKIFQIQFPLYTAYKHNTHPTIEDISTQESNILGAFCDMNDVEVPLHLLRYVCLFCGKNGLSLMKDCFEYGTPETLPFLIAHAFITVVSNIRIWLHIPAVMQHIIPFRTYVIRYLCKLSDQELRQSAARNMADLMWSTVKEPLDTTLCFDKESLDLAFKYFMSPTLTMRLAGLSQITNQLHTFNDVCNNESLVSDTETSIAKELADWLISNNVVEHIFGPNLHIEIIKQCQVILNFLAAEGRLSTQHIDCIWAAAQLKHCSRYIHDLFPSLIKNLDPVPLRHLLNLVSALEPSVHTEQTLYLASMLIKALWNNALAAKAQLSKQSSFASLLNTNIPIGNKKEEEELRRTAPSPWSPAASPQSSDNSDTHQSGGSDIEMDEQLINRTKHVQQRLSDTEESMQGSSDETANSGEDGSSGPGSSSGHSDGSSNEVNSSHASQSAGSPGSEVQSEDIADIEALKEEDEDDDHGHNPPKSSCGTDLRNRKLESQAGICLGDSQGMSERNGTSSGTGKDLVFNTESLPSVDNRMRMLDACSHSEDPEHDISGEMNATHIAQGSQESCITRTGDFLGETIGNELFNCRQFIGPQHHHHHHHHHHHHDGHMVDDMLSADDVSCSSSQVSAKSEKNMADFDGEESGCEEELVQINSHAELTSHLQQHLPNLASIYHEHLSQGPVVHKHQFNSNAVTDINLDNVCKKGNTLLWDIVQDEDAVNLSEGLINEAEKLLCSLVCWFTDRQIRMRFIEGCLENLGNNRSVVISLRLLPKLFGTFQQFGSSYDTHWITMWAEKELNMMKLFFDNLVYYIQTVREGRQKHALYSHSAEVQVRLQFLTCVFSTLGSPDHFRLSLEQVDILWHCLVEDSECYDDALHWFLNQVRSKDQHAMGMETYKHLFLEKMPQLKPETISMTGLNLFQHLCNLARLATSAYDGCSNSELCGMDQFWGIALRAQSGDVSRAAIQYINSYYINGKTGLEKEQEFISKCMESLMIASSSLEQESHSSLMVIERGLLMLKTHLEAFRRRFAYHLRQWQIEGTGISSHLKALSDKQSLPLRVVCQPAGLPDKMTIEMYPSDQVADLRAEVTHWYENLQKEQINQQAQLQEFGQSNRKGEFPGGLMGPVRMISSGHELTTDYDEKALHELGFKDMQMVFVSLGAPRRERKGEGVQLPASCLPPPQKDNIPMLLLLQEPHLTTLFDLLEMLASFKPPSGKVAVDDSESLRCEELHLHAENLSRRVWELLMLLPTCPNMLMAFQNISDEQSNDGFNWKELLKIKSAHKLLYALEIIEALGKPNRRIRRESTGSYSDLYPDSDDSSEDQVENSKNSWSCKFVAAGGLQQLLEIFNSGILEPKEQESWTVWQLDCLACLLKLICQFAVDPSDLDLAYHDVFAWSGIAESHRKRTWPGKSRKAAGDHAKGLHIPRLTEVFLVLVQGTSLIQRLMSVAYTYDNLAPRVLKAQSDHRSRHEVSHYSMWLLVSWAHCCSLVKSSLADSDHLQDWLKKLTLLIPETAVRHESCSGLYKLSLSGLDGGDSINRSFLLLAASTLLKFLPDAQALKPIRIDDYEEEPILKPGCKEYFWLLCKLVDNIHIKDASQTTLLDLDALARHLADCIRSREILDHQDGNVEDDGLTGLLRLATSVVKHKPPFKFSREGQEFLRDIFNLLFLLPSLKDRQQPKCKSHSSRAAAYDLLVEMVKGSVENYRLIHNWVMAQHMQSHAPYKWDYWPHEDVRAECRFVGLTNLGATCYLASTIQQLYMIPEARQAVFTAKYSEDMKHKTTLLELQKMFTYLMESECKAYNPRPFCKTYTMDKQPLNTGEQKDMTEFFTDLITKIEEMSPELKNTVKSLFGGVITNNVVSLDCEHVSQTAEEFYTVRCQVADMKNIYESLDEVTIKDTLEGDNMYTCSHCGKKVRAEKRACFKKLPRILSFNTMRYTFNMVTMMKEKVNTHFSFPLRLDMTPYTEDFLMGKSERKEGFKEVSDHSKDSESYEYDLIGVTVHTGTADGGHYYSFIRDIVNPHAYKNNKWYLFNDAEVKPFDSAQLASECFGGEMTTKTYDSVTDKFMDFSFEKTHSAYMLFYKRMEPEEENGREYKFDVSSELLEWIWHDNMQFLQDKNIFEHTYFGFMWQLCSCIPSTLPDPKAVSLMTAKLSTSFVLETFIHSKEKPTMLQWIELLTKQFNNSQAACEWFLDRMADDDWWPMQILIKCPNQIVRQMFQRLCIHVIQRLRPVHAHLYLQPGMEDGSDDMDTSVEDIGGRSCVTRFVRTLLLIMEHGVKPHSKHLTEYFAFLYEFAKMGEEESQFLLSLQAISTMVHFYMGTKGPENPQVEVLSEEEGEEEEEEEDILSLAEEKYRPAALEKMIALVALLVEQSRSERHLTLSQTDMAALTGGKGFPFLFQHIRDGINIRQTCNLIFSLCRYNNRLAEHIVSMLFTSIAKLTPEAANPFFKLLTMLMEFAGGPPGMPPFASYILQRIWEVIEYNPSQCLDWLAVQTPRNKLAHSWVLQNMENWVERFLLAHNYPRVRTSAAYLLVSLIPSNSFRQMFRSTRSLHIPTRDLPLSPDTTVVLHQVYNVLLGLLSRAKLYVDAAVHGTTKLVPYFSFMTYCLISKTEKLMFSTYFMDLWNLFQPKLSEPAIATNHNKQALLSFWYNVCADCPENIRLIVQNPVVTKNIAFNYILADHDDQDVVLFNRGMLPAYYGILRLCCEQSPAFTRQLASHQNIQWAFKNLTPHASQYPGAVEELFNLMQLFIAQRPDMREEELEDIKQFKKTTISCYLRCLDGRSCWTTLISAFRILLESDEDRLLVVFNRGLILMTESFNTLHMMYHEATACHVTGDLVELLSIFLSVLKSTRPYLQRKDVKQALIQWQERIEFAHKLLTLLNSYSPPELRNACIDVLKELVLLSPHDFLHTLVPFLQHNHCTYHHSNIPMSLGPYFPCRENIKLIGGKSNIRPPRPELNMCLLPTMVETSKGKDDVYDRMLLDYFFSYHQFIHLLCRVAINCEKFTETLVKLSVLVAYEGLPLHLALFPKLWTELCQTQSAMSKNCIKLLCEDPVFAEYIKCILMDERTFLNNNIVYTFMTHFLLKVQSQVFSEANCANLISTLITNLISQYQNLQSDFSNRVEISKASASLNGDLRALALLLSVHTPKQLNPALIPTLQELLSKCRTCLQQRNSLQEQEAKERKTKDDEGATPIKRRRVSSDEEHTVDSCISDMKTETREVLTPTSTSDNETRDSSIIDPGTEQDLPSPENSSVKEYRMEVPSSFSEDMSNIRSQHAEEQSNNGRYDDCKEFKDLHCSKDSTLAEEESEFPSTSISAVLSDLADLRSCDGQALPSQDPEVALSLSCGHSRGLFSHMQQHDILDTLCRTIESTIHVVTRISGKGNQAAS

O=C(CCl)Nc1cc(Cl)ccc1C(=O)O
inactive: [1] 0.243 | [2] 0.209 | [3] 0.105 | [4] 0.562 | [5] 0.12
